# Assay results published in paper PMC4336329 (PLoS ONE, 2015).
# The campaign covered roughly 310,000 compounds. About 2,200 (0.71%) showed an effect of 50% or more. The effect is printed as a negative number. The sample holds strong results, similar compounds and a random draw of the others, so the mix is not that of the screen.
# Target: human ether-à-go-go-related gene (hERG) potassium channel (human, UniProt Q12809)
# Test: primary screen, population patch clamp on CHO cells stably expressing hERG; higher = less effect of the substance
# Sequence of human ether-à-go-go-related gene (hERG) potassium channel (Q12809 whole entry, looked up): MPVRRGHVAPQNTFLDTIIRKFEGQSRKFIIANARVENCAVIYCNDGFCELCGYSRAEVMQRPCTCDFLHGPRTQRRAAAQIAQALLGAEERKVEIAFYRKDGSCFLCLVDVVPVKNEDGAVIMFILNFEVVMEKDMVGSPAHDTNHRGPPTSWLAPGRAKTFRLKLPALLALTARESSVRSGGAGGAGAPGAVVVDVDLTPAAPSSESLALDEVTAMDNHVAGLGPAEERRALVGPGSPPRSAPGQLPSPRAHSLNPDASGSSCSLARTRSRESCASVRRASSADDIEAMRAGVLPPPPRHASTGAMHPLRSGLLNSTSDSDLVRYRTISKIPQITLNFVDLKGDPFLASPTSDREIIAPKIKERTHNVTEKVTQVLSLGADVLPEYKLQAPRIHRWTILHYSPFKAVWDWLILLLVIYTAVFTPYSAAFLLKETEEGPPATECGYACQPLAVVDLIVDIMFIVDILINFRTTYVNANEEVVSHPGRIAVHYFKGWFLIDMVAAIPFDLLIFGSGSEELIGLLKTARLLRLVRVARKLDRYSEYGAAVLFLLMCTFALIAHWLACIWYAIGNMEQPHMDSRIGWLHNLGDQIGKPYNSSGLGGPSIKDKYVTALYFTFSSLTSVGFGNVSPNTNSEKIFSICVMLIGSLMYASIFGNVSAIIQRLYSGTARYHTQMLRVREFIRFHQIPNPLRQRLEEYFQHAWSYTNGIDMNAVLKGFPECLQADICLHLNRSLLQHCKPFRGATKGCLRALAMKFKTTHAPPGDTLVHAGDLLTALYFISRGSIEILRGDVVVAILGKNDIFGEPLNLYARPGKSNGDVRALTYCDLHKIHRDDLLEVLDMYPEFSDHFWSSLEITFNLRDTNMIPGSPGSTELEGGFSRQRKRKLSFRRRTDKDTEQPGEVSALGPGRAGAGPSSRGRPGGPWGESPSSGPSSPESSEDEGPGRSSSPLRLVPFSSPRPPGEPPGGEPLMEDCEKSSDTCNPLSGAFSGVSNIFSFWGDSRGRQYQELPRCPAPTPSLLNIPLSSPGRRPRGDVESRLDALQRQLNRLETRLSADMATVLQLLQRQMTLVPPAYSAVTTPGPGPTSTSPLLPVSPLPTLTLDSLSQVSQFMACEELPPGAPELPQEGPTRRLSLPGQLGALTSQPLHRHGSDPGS
row,Structure (SMILES),"hERG current change (%, negative = inhibition) at 1uM"
1,COc1ccc(O)c(C(=O)c2cc(C#N)c(=O)n(Cc3ccccc3)c2)c1,8.35%
2,CCC(=O)N1CCN(c2ccccc2NC(=O)c2ccc([N+](=O)[O-])o2)CC1,-60.5%
3,C1CNCCN1.COc1cc(C(O)CO)ccc1O (stereo not drawn),10%
4,CCN(CC)c1ccc(/C=N/NC(=S)NC)c(O)c1,4.81%
5,COCCN1C(=O)C(=O)/C(=C(/O)c2ccc(S(=O)(=O)N3CCCCC3)cc2)C1c1ccc(OC)cc1 (stereo not drawn),11.9%
6,CC(C)/C(=N/Nc1ccccc1[N+](=O)[O-])c1ccccc1,22.6%
7,COc1cc(C)ccc1OCCCOc1ccccc1Br,12.3%
8,COc1ccccc1C(=O)Nc1ccnn1C1CCN(C)CC1,4.47%
9,CCOC(=O)c1sc(NC(=O)c2ccc(OC)cc2)nc1C,15.9%
10,COc1ccc2cc(C(=O)N3CCCCCC3)sc(=O)c2c1OC,1.33%
11,O=C(CCCN1C(=O)/C(=C\c2cccs2)SC1=S)NNC(=O)c1ccncc1,4.39%
12,CCOC(=O)C1CCN(CC(O)COc2ccc(C(=O)CC)cc2)CC1.Cl (stereo not drawn),-49.5%
13,O=C(NCCc1ccc2c(c1)OCCO2)c1cc2ccccc2o1,-16.6%
14,Cc1nc(-c2ccc([N+](=O)[O-])cc2)nc2[nH]ccc(=O)c12,14.5%
15,CCOc1ccccc1CN1CCN(Cc2cccc3nonc23)CC1CCO (stereo not drawn),-50%
16,Cc1ccc(-n2ncc3c2CCCC3NC(=O)c2cnccn2)cc1C (stereo not drawn),10.3%
17,CCN(CC)CCOC(=O)CCc1cccc2ccccc12.O=C(O)C(=O)O,-3.77%
18,Oc1[nH]c2ccccc2c1N=Nc1nc2ccccc2s1,-3.26%
19,COC(=O)C1(C)Cc2cc(OC(C)=O)c(OC(C)=O)cc2N1 (stereo not drawn),11.7%
20,O=C(OCc1cccc(Cl)c1)c1cc([N+](=O)[O-])ccc1N1CCOCC1,-5.04%
21,CCOc1ccccc1CN1CCCC(C(=O)c2ccc(OC)c(OC)c2)C1 (stereo not drawn),-51.1%

row,Structure (SMILES),"hERG current change (%, negative = inhibition) at 1uM"
1,CC1CC(C)CN(CCOc2ccc(Br)cc2)C1.O=C(O)C(=O)O (stereo not drawn),-12.4%
2,O=C1CC2(CCN(C(=O)c3ccc(Cl)cc3)CC2)Oc2ccccc21,-63.7%
3,O=C(NCCCn1ccnc1)/C(=C\c1cccnc1)NC(=O)c1ccccc1F,8%
4,CCc1ccccc1OCCCN1CCCC1.O=C(O)C(=O)O,3.26%
5,Cc1ccc(OCC(=O)Nc2ccc3c(c2)nc(CCN2CCN(C)CC2)n3C)cc1,-5.14%
6,CCOc1ccc(NC(=O)CN(C)C(=O)c2ccc(-c3ccc(C(C)=O)cc3)o2)cc1OCC,10.5%
7,CCc1ccc(NC(=O)c2cnc3scc(C)n3c2=O)cc1,4.58%
8,Cc1nonc1NC(=O)CSc1nnc(-c2ccoc2C)n1-c1cccc(Cl)c1,-58.8%
9,Cn1c(Cn2nnc3ccccc32)nnc1SCC(=O)Nc1nccs1,10.6%
10,CC1CCCN(CC(=O)Nc2ccc(S(=O)(=O)N3CCCCCC3)cc2)C1 (stereo not drawn),-1.45%
11,O=C(NC1CC2CCC(C1)N2Cc1ccccc1)c1cccc(F)c1 (stereo not drawn),-17.5%
12,N#Cc1nc(Cc2ccccc2)oc1N1CCCC1,4.79%
13,Cc1ccc(S(=O)(=O)NCC(c2cccnc2)N2CCN(Cc3ccccc3)CC2)cc1 (stereo not drawn),-39.6%
14,CCCC(=O)Nc1ccc(N2CCN(CC)CC2)c(Cl)c1.Cl,-17.9%
15,O=C(c1cc(F)ccc1F)C1CCCN(CCCc2ccccc2)C1 (stereo not drawn),-76.6%
16,CCc1ccc(NC(=O)Nc2cc(C(=O)NCC3CCCO3)ccc2N2CC3CC(C2)c2cccc(=O)n2C3)cc1 (stereo not drawn),11.3%
17,CC(C)OP(=O)(OC(C)C)C(Nc1ccccc1)c1cccc([N+](=O)[O-])c1 (stereo not drawn),12%
18,O=C(NCCNC(=O)c1cccnc1)c1ccc(Br)cc1,29.6%
19,Cc1ccc(C(=O)Nc2cccc(-c3ccc(N4CCOCC4)nn3)c2)cc1,4.57%
20,COc1cccc(C(=O)Nc2cccc(-c3nc4ncccc4o3)c2C)c1,12.6%
21,Cl.Clc1cccc(CN2C3=NCCCN3c3ccccc32)c1,-46.2%

row,Structure (SMILES),"hERG current change (%, negative = inhibition) at 1uM"
1,Cc1ccc(S(=O)(=O)c2cc3c(=O)n4ccccc4nc3n(CC3CCCO3)c2=N)cc1C (stereo not drawn),9.33%
2,CC(C)CNS(=O)(=O)c1ccc(NC(=O)Cn2nc(-c3ccc(F)cc3)ccc2=O)cc1,7.17%
3,CC1=NNC(=O)C1CCC(=O)N/N=C/c1ccc(Cl)cc1Cl (stereo not drawn),12.6%
4,COc1ccc(OCC(=O)N2CCC(n3nccc3NC(=O)C3CC3)CC2)cc1,-1.98%
5,COc1ccc(CN2CCC(C(=O)N(C)CCc3ccc(OC)c(OC)c3)CC2)c(OC)c1.O=C(O)C(=O)O,-18%
6,Cc1cc(C)c(CN2CCCC(CNC(=O)c3ccc(F)cc3)C2)c(-n2cccn2)c1 (stereo not drawn),-85.4%
7,Cc1ccccc1C(=O)Nc1ccnn1C1CCN(Cc2cnn(C)c2)CC1,-1.26%
8,Br.CCn1c2c(c(=N)c3c1CCC3)CCCC2,4.22%
9,CCCN=Cc1c(CCC)[nH]n(-c2nc3ccccc3s2)c1=O,-4.61%
10,CCCCCCCn1c(=N)n(CC(O)c2ccco2)c2ccccc21.Cl (stereo not drawn),-76.8%
11,CCN(CC1CCCO1)C(=O)c1cc(COc2ccc(F)cc2F)on1 (stereo not drawn),2.73%
12,COc1ccc(OC)c(CN2CCN(CC(=O)Nc3ccccc3C(=O)NC3CC3)CC2)c1,-87.6%
13,CCCCOc1ccc(CSC(=N)N)cc1[N+](=O)[O-].Cl,-26.4%
14,O=C(Nc1ccnn1C1CCN(Cc2cccnc2)CC1)c1ccccc1Cl,-11.5%
15,COc1cc(SC)ccc1C(=O)OCC(=O)NC1CCCC1,9.49%
16,CC(NC(=O)c1ccccc1)c1nc2ccccc2n1Cc1ccc(C#N)cc1 (stereo not drawn),-35.6%
17,CCCC(=O)Nc1ccccc1NC(=O)CN(C)S(=O)(=O)c1ccccc1,9.94%
18,O=C(NCc1ccon1)c1ccc(OC2CCN(CCc3ccccc3)CC2)cc1,-26%
19,O=C(Cc1ccc([N+](=O)[O-])cc1)N1CCN(c2ccc([N+](=O)[O-])cc2)CC1,-82.5%
20,Cn1c(=O)[nH]c(=O)c2c1nc(CN1CCN(Cc3ccccc3)CC1)n2CC(N)=O,6.48%
21,Cc1cccc(C)c1OCC(O)CN1CCc2ccccc2C1.Cl (stereo not drawn),-24.3%

row,Structure (SMILES),"hERG current change (%, negative = inhibition) at 1uM"
1,CN1CC(C(=O)c2ccc(Cl)cc2)C(c2ccccc2)C1 (stereo not drawn),6.78%
2,Cc1cccn2c(=O)c3cc(C(N)=S)c(=N)n(CCCN4CCOCC4)c3nc12,-90.5%
3,CCN1CCN(Cc2nc(N)nc(Nc3ccc(C)c(C)c3)n2)CC1,-14.8%
4,O=C(NCCCNC(=O)c1ccc(-c2cccc(Cl)c2)o1)c1cnccn1,-12.5%
5,Cc1c(C)c2ccc(OCC(=O)NCCCn3ccnc3)c(C)c2oc1=O,-11.1%
6,Nc1nc(Cn2nnc(-c3ccccc3F)n2)nc(N2CCOCC2)n1,-53.8%
7,CCOC(=O)Cn1nc(C)c(NC(=O)COc2ccc(OC)cc2)c1C,4.48%
8,N/C(Cc1ccc([N+](=O)[O-])cc1)=N\OC(=O)c1ccc2ccccc2c1,4.74%
9,NC(=O)CCCn1c(C(=O)c2ccc(Cl)cc2)c2ccc(C(F)(F)F)cc2[n+]1[O-],-80.1%
10,Cc1ccc(CSc2nnc3ccc(-c4ccncc4)nn23)cc1,-3.17%
11,CCOC(=O)C1(Cc2ccccc2)CCN(Cc2cccc3nccnc23)CC1,-10.3%
12,C=CCn1c(SCC(=O)NC(=O)NCC(C)C)nnc1C1CCCCC1,13.9%
13,COc1cc(CCC(=O)N2CCN(c3ccc([N+](=O)[O-])cc3)CC2)cc(OC)c1OC,-83.6%
14,O=c1[nH]c(CN2CC=C(c3ccccc3)CC2)nc2scc(-c3cccs3)c12,14.1%
15,Nc1nc(CN2CCN(c3ccccc3F)CC2)nc(Nc2ccc3c(c2)OCCO3)n1,-38%
16,CCOC(=O)N1CCN(c2ccnc3cc(Cl)ccc23)CC1,-36.7%
17,Cc1ccc(S(=O)(=O)N2CCN(Cc3ccccc3)CC2)cc1,10%
18,CC(Oc1ccc(Cl)cc1)c1ccnc(N)n1 (stereo not drawn),15.5%
19,CC(C)Cc1ccc(C(C)C(N)=Nc2ccc(O)cc2)cc1.Cl (stereo not drawn),-71.8%
20,OCC1(Cc2ccc(Cl)cc2)CCN(CCCc2ccccc2)CC1,-83.6%
21,Cc1cc(NS(=O)(=O)c2ccc(NC(=O)COc3ccc(Cl)cc3Cl)cc2)no1,-0.394%
